This note sets out measurements from PubChem BioAssay AID624335 (National Center for Advancing Translational Sciences (NCATS), 2012).

The source made the active and inactive calls. Calls come from the whole dose curve; as a rule, active = well fitted curve in the direction sought with a large enough effect; inactive = flat fitted curve, though single readings scatter.

This experiment is described as follows: Quantitative high throughput screen for delayed death inhibitors of the malarial parasite plastid: Hit Validation with 3D7 at 96 hr using Flow Cytometry. Conditions: P. falciparum 3D7 in erythrocytes, SYBR/MitoTracker flow cytometry. The source says:
The goal of this screen is to discover new antimalarial compounds that act by inhibiting the development of the apicoplast organelle in the malarial parasite Plasmodium falciparum. Some antibiotics, such as azithromycin and tetracycline, are known to interfere with the apicoplast translational machinery, and have a potent antimalarial effect. […] We developed a cell-based quantitative high throughput screen that leverages this "delayed death" phenotype to enrich for compounds that target the apicoplast. To detect small molecules that cause the delayed death phenotype, erythrocytes infected with firefly luciferase-expressing parasites were incubated with compounds for either one or two generations, corresponding to 48 and 96 hours, respectively. Growth inhibition was detected by a decrease in luciferase activity. Compounds that inhibited parasite growth in the second generation at least five-fold more potently than in the first generation were defined as delayed death inducing. These compounds were selected for confirmatory screening using a flow cytometry based assay. This hit validation assay used the 3D7 cell line and measured at 96 hours. NIH Molecular Libraries Probe Production Network [MLPCN] NIH Chemical Genomics Center [NCGC] MLPCN Grant: R21 NS059500 Assay Provider: David Fidock and Eric Ekland, Columbia University
Test compounds were diluted in 20 microliters of complete media (RPMI 1640 with 0.5% w/v Albumax (GIBCO), 24 mM sodium bicarbonate (Sigma) and 10 ug/mL gentamycin (Gibco)) in clear 384-well plates (Greiner). All liquid handling was conducted using a Bio Tek Precision 2000 pipetting system. Twenty microliters of infected erythrocytes, 0.2% parasitemia (for 48 hour time points) or 0.1% parasitemia (for 96 hour time points) were added to the compound dilutions (1% hematocrit, final concentration; 40 microliters, total culture volume). The assay plates were incubated for 48 hours, or 96 hours, at 37 masculine C in a humidified chamber (Billups- Rothenberg, Del Mar, CA, USA), gassed with 5%CO2/5%O2/ 90%N2. After two generations (96hours), 5 microliters of culture were harvested and transferred to a second 384 well plate for fluorescent staining. Samples were stained with 30 microliters of 2 x SYBR Green I (Invitrogen) and 150nM MitoTracker Deep Red (Invitrogen) diluted in 0.9% NaCl, 0.2% dextrose (Baxter) supplemented with 2.5% Fetal Calf Serum (Gibco) (saline/FCS). Mature erythrocytes lack nuclei and mitochondria, therefore only parasitized erythrocytes retain the SYBR Green I and MitoTracker Deep Red. After 30 minutes at 37 masculine C, the stained cells were diluted in an additional 60 microliters of saline/FCS. The samples were harvested directly from the 384 well plate using a Hypercyt High Capacity Flow Platform (Intellicyt) paired with a C6 Flow Cytometer (Accuri). The flow cytometry files were analyzed using FlowJo software (FlowJo).
With `Cc1ccc(S(=O)(=O)Nc2ccc(C(=O)Nc3ccncc3)cc2)cc1`, the Potency was 13.9 µM (active).

For the compound `CCc1nc(SCC(=O)Nc2ccc(N(C)C)cc2)n[nH]1`, the Potency was 23.9 µM (active).
